Source: PubChem (National Center for Advancing Translational Sciences (NCATS))
The list is not random: actives were taken first. Their share in the collection is about 19%.
HT1080-NT tox = qHTS for induction of synthetic lethality in tumor cells producing 2HG: qHTS for the HT-1080-NT fibrosarcoma cell line; HT-1080-NT fibrosarcoma viability, CellTiter-Glo ATP luminescence, 48 h; Potency, µM (series often up to 46.1 µM), for the others: at the highest dose activity, negative = less viability, actives largely listed as cytotoxic; 1.6% of 360,000 active; AID 686970, 2013;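 also: NT is the 2HG producing partner of a matched IDH1 knockdown line; 0% = DMSO-treated cells and -100% = media-only wells without cells; nearly all actives have a fitted effect of over 55% in size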
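HT-1080-NT fibrosarcoma cells (2HG-overproducing), 750 cells/well in RPMI with 5% FBS, dosed after 2 h and incubated 48 h at 37C. CellTiter-Glo luminescence normalized to DMSO and no-cell wells; concentration-response curves fitted and classed.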
TDP1 cell CPT = qHTS for Inhibitors of human tyrosyl-DNA phosphodiesterase 1 (TDP1): qHTS in cells in presence of CPT; 12% of 420,000 active; chicken DT40 Tdp1-/-;hTDP1 cells + 20 nM CPT, ATP luminescence, 48 h; Potency, µM (titrated, usually from 46.2 µM), for the others: at the top dose activity change, negative = growth inhibition, hits mostly inhibitors; also: nearly all actives have a fitted effect of over 55% in size
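Chicken DT40 Tdp1-/- cells complemented with human TDP1, 400 cells/well, exposed to compounds plus 20 nM camptothecin for at least 48 h at 37 C; viability read as ATP content by CellTiter-Glo luminescence.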
KB-V1 cytotox = qHTS assay for MDR1-selective chemotherapeutics: Primary screen using the drug-selected MDR subline cells KB-V1 | KB-V1 MDR cells viability, CellTiter-Glo, 72 h | Potency, µM (highest dose often 46.1 µM), usual class: cytotoxic | 3.4% of 400,000 active; also: nearly all actives have a fitted effect of over 60% in size
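Drug-selected KB-V1 cells, grown in DMEM lacking phenol red with 10% FBS, receive compound titrations; after three days at 37 degrees C, surviving cell ATP is quantified by CellTiter-Glo luminescence and responses normalized and curve-fitted.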
DT40 TDP1 no CPT = qHTS for Inhibitors of human tyrosyl-DNA phosphodiesterase 1 (TDP1): qHTS in cells in absence of CPT | Potency, µM (series often up to 46.2 µM), for inactives: top-dose activity change, negative = growth inhibition, usual class: inhibitors | 15% of 420,000 active | DT40 Tdp1-/- hTDP1 cells, no CPT, ATP luminescence, 48 h | AID 686978, 2013; also: nearly all actives have a fitted effect of over 55% in size
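Growth kinetics read by CellTiter-Glo luminescence after ≥48 hr at 37 °C. Cells: DT40 Tdp1-/- stably carrying human TDP1, 400 per well, compound exposure in the absence of CPT (DMSO vehicle).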
HT1080 IDH1KD tx = qHTS for induction of synthetic lethality in tumor cells producing 2HG: qHTS for the HT-1080-IDH1KD cell line. HT-1080 IDH1 knockdown viability, ATP luminescence, 48 h. Potency, µM (series often up to 46.1 µM), without a hit: at the highest dose activity, negative = toxicity, actives largely listed as cytotoxic. 2% of 360,000 active. AID 686971, 2013;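 also: 0% = DMSO wells and -100% = cell-free medium wells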
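Knockdown cells (IDH1KD HT-1080) received compounds 2 h after plating at 750 cells/well and were kept 48 h at 37 °C in 5% FBS RPMI. A CellTiter-Glo luminescence read gave % activity for curve fitting.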
KB-3-1 tox = qHTS assay for MDR1-selective chemotherapeutics: Primary screen using the parental adenocarcinoma cell KB-3-1; KB-3-1 viability, CellTiter-Glo ATP luminescence, 72 h; Potency, µM (doses to about 46.1 µM), actives largely listed as cytotoxic; 1.4% of 400,000 active; also: nearly all actives have a fitted effect of over 60% in size
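Parental KB-3-1 adenocarcinoma cells in phenol-red-free DMEM with 10% FBS were pin-treated with compounds at several concentrations, incubated 72 h at 37 °C, and viability read by CellTiter-Glo luminescence; concentration-effect curves were fitted after normalization.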
Starred values were filed as active, the others as inactive; i = inactive; ? = inconclusive; / = no result given. Calls follow the shape of the dose curve; as a rule, active = well fitted curve in the direction sought with a large enough effect; inconclusive = small, poorly fitted or top-dose-only effect, or another doubt; inactive = no such curve, though single readings can be large; an effect the other way counts as inactive or inconclusive. Unless noted, % is scaled to controls: 0 for no effect and ±100 for the full control effect; potency is read from the fitted curve at half-maximal effect.

SMILES	HT1080-NT tox	TDP1 cell CPT	KB-V1 cytotox	DT40 TDP1 no CPT	HT1080 IDH1KD tx	KB-3-1 tox
S=C(c1ccc(N2CCCC2)cc1)N1CCCCC1	-2%	16µM*	i	18µM*	-27%	?
Cc1c(N=C2N=C(NC(=O)Nc3ccc(Cl)cc3)c3ccccc32)c(=O)n(-c2ccccc2)n1C	0%	18µM*	i	23µM*	-20%	i
COc1ccc2cc3cc(C(=O)N4CCN(c5ccccc5)CC4)oc3nc2c1	22%	-28%	i	-4%	19%	i
CCCc1n[nH]c(=O)c2c1nnn2Cc1ccccc1	2%	-9%	i	1%	-2%	i
COc1cc(OC)cc(C(=O)NCCCN2CCN(CCCNC(=O)c3cc(OC)cc(OC)c3)CC2)c1	12%	6%	?	?	-15%	i
COc1cc(C(=O)N/N=C(\C)c2ccccn2)cc(OC)c1OC	?	12µM*	7.3µM*	8.2µM*	?	6.5µM*
COC1C=CC(CNC(=O)c2cc3c(=O)n4cccc(C)c4nc3n2C)(OC)O1 (configuration not stated)	-4%	16µM*	i	-15%	0%	i
O=[N+]([O-])c1cccc(/C=N/Nc2nc(NCc3ccccc3)nc(N3CCOCC3)n2)c1	-5%	15µM*	i	?	-25%	i
CC[C@]12c3[nH]c4ccc(OC)cc4c3CCN1C(=O)C(CC(=O)NCCCOC)C[C@@H]2C(=O)N1CCN(C(=O)c2ccco2)CC1 (some centres not stated)	3%	10%	i	1%	4%	i
COc1cc(OC)cc(OC2(C)CCN(Cc3ccc(OC(C)C)cc3)C2)c1 (configuration not stated)	-6%	26µM*	i	23µM*	?	i
COc1cc(-c2nnc(SCC(=O)N(C)C3CCS(=O)(=O)C3)o2)cc(OC)c1OC (configuration not stated)	9%	11%	i	-5%	10%	i
NC(=O)CSc1nnc(NC(=O)C2CC(=O)N(c3ccc(F)cc3)C2)s1 (configuration not stated)	6%	-2%	i	21µM*	-2%	i
CCC(C)n1c(SCc2ccc(F)cc2Cl)nc2ccsc2c1=O (configuration not stated)	/	18µM*	/	21µM*	/	/
CN1C[C@@H](CO)O[C@@H](n2cnc3c(N4CCOCC4)ncnc32)C1	27%	-18%	i	-3%	8%	i
CSCCC(NC(=O)c1cccc(C)c1)C(=O)Nc1sccc1C(N)=O (configuration not stated)	10%	?	i	?	0%	i
Cc1cc(S(=O)(=O)NCCCN2CCOCC2)ccc1Br	5%	-5%	i	2%	7%	?
CC1CCC(NC(=O)Cn2c3c(c(-c4ccccc4Cl)cc2=O)CCC3)CC1 (configuration not stated)	-3%	16µM*	i	13µM*	-8%	i
O=C(O)C1C2CCC(O2)C1C(=O)Nc1ccc(Br)cc1F (configuration not stated)	-6%	0%	i	7%	-4%	i
